Results taken from PubChem BioAssay (NCATS).
Inconclusive results are not listed. Active and inactive are the calls of the source. Calls follow the shape of the dose curve; as a rule, active = well fitted curve in the direction sought with a large enough effect in the signal ratio, with a control signal flat (not every such curve was filed as active); inconclusive = small, poorly fitted or top-dose-only effect, or a change in a side signal; inactive = no such curve, though single readings can be large or run the other way; the % refers to the signal ratio.

Experiment: qHTS Assay for Identification of Small Molecule Inducers of Hypoxia Response (AID 2120)
Conditions: hypoxia response reporter cells, beta-lactamase ratio readout; series mostly up to 104 µM
Description: NIH Chemical Genomics Center [NCGC]
NIH Molecular Libraries Screening Centers Network [MLSCN]
National Institutes of Environmental Health Sciences [NIEHS]
National Toxicology Program [NTP]
Hypoxia-inducible factor-1 (HIF-1) is the major hypoxia-regulated transcription factor that controls cellular responses to low oxygen concentration. HIF-1 is composed of two subunits: hypoxia responsive HIF-1a and constitutively expressed HIF-1b, which is also known as aryl hydrocarbon receptor nuclear translocator. During hypoxic conditions, HIF-1a heterodimerizes with HIF-1b and translocates into the nucleus where the HIF-1 complex binds to the hypoxia-response element (HRE) and activates expression of target genes such as VEGF (vascular endothelial growth factor). The HIF-1 pathway is essential to normal growth and development, and is involved in the pathophysiology of cancer, inflammation, and ischemia.
Using a beta-lactamase reporter-gene under control of the hypoxia response element, a cell-based assay [CellSensor(TM) HRE-bla ME-180 developed by Invitrogen Corp.] was used to measure hypoxia-induced signaling. Library compounds were measured for their ability to induce the reporter gene activity. Compounds were screened in a titration series in 1536-well format. The inducers were identified based on the AC50 values derived from the screening data.
NCGC Assay Protocol Summary
2500 cells/5uL in Opti-MEM medium containing 0.5% dialyzed FBS, 0.1 mM NEAA, 1 mM sodium pyruvate and 10 mM HEPES was dispensed into 1536-well plates and cells were cultured at 37 degrees Celsius for 4-5 hours and then 23 nL of compounds or DMSO were delivered to each well using a pin tool. The plates were incubated at 37 degrees Celsius for 17 hours. 1 uL of CCF4-dye mixture was added to each well. After incubated at room temperature for 2.5 hours the plates were measured on an EnVision plate reader at Excitation 405nm, Emission1=460nm and Emission 2=530nm. The %Activity was determined from the ratio of 460nm/530nm.

Compound | outcome
CC(C)C=O | inactive
Cc1ccc(Br)cc1 | inactive
O=Nc1ccc(NO)cc1 | inactive
Fc1ccccc1 | inactive
Nc1cc([N+](=O)[O-])ccc1C(=O)O | inactive
CC(=O)CC(C)C | inactive
CC(C)(C)OC=O | inactive
CNc1ccccc1 | inactive
O=C(Cl)c1cccc([N+](=O)[O-])c1 | inactive
O=C(O)CNC(=O)c1ccc(CO)o1 | inactive
C=C(C)OC(C)=O | inactive
N#CCc1ccccc1[N+](=O)[O-] | inactive
O=[N+]([O-])c1ccc2nc[nH]c2c1 | inactive
ClCCl | inactive
Cc1cc(C)cc(O)c1 | inactive
CC(=O)c1cc(C)oc1C | inactive
CC(=O)OCc1ccco1 | inactive
Nc1cccc(S(=O)(=O)O)c1 | inactive
CC(C)(O)CCC(C)(C)O | inactive
Cc1cccc(C(=O)O)c1[N+](=O)[O-] | inactive

Compound | outcome
CCCCCCCN | inactive
CC/C(C)=N/O | inactive
OCCO | inactive
N#Cc1ccccc1 | inactive
CN(C)CCCNCCCN | inactive
c1ccc2c(c1)Oc1ccccc1S2 | inactive
Nc1nc(-c2ccccc2)cs1 | inactive
Cc1c(N)cccc1[N+](=O)[O-] | inactive
O=C1OC(=O)c2cc([N+](=O)[O-])ccc21 | inactive
Nc1cccc(N)c1 | inactive
CCNS(=O)(=O)c1ccc(C)cc1 | inactive
Cc1cccc([N+](=O)[O-])c1C(=O)O | inactive
c1ccc2[nH]cnc2c1 | inactive
O=Cc1cccc(Br)c1 | inactive
CCC(C)(C)C | inactive
CC(=C/C=C/C(C)=C/C=C/C=C(C)/C=C/C=C(C)/C=C/C(=O)O)/C=C/C(=O)O | inactive
OC(CCl)CCl | inactive
Cc1cc(C)cc(N)c1 | inactive
O=C1C=CCCC1 | inactive
O=C(O)CCSSCCC(=O)O | inactive
